Screens: PubChem BioAssay, Buhrlage Lab, Dana-Farber Cancer Institute and Novartis Institutes for BioMedical Research (Cambridge, Mass)
USP30 inh = human USP30 deubiquitinase inhibition. purified USP30, Ub-rhodamine cleavage fluorescence. inhibition, % at 25 µM. hit rate 5.3% among 47,000. AID 1645860
USP28 inh = blocks human USP28 ubiquitin-rhodamine cleavage | purified USP28, Ub-rhodamine cleavage fluorescence, 30 min | inhibition, % at 25 µM | hit rate 3% among 47,000 | AID 1645857
USP10 block = blocks human USP10 ubiquitin-rhodamine cleavage. Q14694. purified USP10, Ub-rhodamine fluorescence, 60 min. inhibition, % at 20 µM. hit rate 1.1% among 47,000. AID 1645856
USP17 block = blocks human USP17 ubiquitin-rhodamine cleavage. A8MUK1. purified USP17, Ub-rhodamine cleavage fluorescence, 3 h. inhibition, % at 50 µM. hit rate 6.5% among 47,000. AID 1645855
USP8 inh = blocks human USP8 ubiquitin-rhodamine cleavage; hit rate 4.2% among 47,000; AID 1645853; inhibition, % at 20 µM; purified USP8, Ub-rhodamine cleavage fluorescence, 30 min
Numbers stand for hits; – = inactive; · = no result shown. A selection: hits, their analogues and other compounds. The true share with any hit is near 13%. Cut-off read from the data, not from the text of the source: active = inhibition above about 30%; inactive = the rest.

SMILES	USP30 inh	USP28 inh	USP10 block	USP17 block	USP8 inh
COc1cc(C2CC(=O)Nc3ccc4ccccc4c32)ccc1O (stereo not drawn)	–	–	–	–	–
Cc1ccc(-c2n[nH]n3c2nc(=O)c2ccc(C(=O)NCc4ccco4)cc23)cc1	–	–	–	–	–
COc1cccc(-n2ccn3cc(-c4ccccc4)nc3c2=O)c1	–	–	–	33	–
Cc1cccc(C(=O)N2CCc3cc(-c4csc(NC(=O)CNc5ccccc5)n4)ccc32)c1	–	–	–	31	–
O=C(Nc1cccc(-c2nc3cnccc3o2)c1)c1ccc(Br)o1	31	–	–	–	66
COc1ccc(C(=O)N(c2ccc(F)cc2)c2nc3ccccc3s2)cc1OC	48	–	–	–	–
O=C(Nc1ccccc1C(=O)OCc1cc(=O)n2ccsc2n1)c1ccc(F)cc1	–	–	–	–	–
Cc1nnc(SC(C)C(=O)c2ccc(NS(C)(=O)=O)cc2)n1Cc1ccccc1 (stereo not drawn)	–	–	–	–	–
c1cnc(N2CCCC(c3nc(N4CCOCC4)ncc3-c3cccnc3)C2)nc1 (stereo not drawn)	–	–	–	–	–
O=C(Cn1c(SCCOc2ccccc2)nc2ccccc21)N1CCCCC1	–	–	–	–	–
Cc1nc(C2CCN(C(=O)c3ccn[nH]3)C2)nc2c1CCC(=O)N2CC1CCCCC1 (stereo not drawn)	–	–	–	–	–
CC(C)CN1C[C@@H]2CN(S(=O)(=O)c3ccccc3)C[C@@H]2C1	–	–	–	–	–
COc1ccc(NC(=O)c2sc3nc(-c4cccc([N+](=O)[O-])c4)cn3c2C)cc1OC	–	–	–	44	–
Cc1cc2c3c([nH]c2cc1S(=O)(=O)N1CCC(C)CC1)CCCC3=O	–	–	–	–	–
CCc1ccccc1N1CC(c2nnc(NC(=O)CCc3ccccc3)s2)CC1=O (stereo not drawn)	–	–	–	30	–
O=S1(=O)CCN(Cc2ccccc2)c2c(F)nc(N3CCCCC3)c(F)c21	–	–	–	53	87
N#Cc1ccc(S(=O)(=O)Nc2ccccc2Oc2ccccc2)cc1	–	–	–	–	–
c1ccc(COc2ccc3[nH]c4c(c3c2)CCCCCC4)cc1	–	–	–	42	–
COc1ccc(NC(=O)c2cc(S(=O)(=O)N(C)C)ccc2N2CCCC2)cc1Cl	–	–	–	–	–
NC(=O)Cn1c(-c2nc(-c3ccc(F)cc3)no2)cccc1=O	–	–	–	–	–
COC(=O)c1cc(NC(=O)/C=C/c2ccc(Cl)cc2)ccc1N1CCOCC1	–	50	–	–	–
Cc1c(Cl)cccc1NC(=O)Cn1ccc2ccccc2c1=O	–	–	–	71	–
Fc1ccc(Cl)cc1-c1nnc(-c2ccc(-n3ccnc3)nc2)o1	46	–	–	48	–
COc1ccccc1-c1nc(-c2cn(Cc3ccc(C)cc3)nn2)no1	30	–	–	–	–
O=C(CCC(=O)N1CCOc2ccccc21)Nc1cc(F)ccc1F	–	–	–	–	–
SMILES	USP30 inh	USP28 inh	USP10 block	USP17 block	USP8 inh
COc1cccc(C(=O)NCc2cc(-c3ccc(F)cc3F)on2)c1OC	39.7	–	–	–	–
Cc1cc(-c2cnc(N3CCCC3)nc2C2CCN(c3nccc(C)n3)CC2)on1	–	–	–	–	–
Cc1cc(C)c2c(N3CCCC3)nc(C(=O)N3CCN(C)CC3)nc2n1	–	–	–	–	–
CN[C@H]1CC2(CCN(C(=O)CCCn3cccn3)CC2)OC[C@]1(C)O	–	79	–	–	–
O=S1(=O)C[C@H](N2CCCCC2)[C@@H](S(=O)(=O)c2ccc(Cl)cc2)C1	–	–	–	–	–
Cn1c(=O)c2c(SCC(=O)NCc3ccc4c(c3)OCO4)nc(-c3ccc([N+](=O)[O-])cc3)nc2n(C)c1=O	30.7	–	–	–	–
Cc1c(-c2noc(-c3ccncc3)n2)nnn1-c1ccccc1	31	–	–	–	–
Cc1cc(C(=O)N2CC(C(=O)Nc3cc(C(F)(F)F)ccc3Cl)C2)no1	70	–	–	41	–
CC(=O)Nc1c(-c2ccc3c(c2)OCO3)c(=O)c2ccccc2n1C	49	–	–	–	–
O=C(Nc1ccc2c(c1)OCO2)C1CCN(C(=O)c2ccc3n[nH]nc3c2)CC1	–	45.0	–	–	35.6
COC(C)(C)C(=O)Nc1ccc(C2CCc3nncn3C2)cc1 (stereo not drawn)	–	–	–	–	–
NC(=O)c1cccc(NC(=O)c2cccc(Oc3ccccc3)c2)c1	–	–	–	–	–
COCCCNC(=O)c1ccc(Cn2c(=O)c3ccccc3n(CC(=O)NCc3ccco3)c2=O)cc1	–	–	–	–	–
O=C(Cc1nc(-c2ccccc2)n[nH]1)Nc1ccc(F)cc1Cl	–	–	–	–	–
Cc1ccc(S(=O)(=O)N2CCC(C(=O)Nc3nnc(C)o3)CC2)c(C)c1	37	–	–	–	–
COc1ccc2ncc(S(=O)(=O)c3ccccc3)c(N3CCCCCC3)c2c1	–	–	–	–	–
Cc1noc(-c2ccnc(-n3cnc(C(=O)NCC4CCCO4)c3)c2)n1 (stereo not drawn)	–	–	–	–	–
CCC(=O)N1CCc2cc(C(=O)Nc3ccccc3OC)ccc21	–	43.3	–	–	–
CCOCc1ccc(C(=O)N[C@H](C)c2nc3cc(-c4ccc(OC)cc4)ncn3n2)cc1	41	–	35	–	–
Cc1nnc(SCCn2c(N3CCc4ccccc4C3)nc3c2c(=O)[nH]c(=O)n3C)s1	–	–	–	–	–
CC(C)Cn1c(=O)c2nscc2n(CC(=O)Nc2ccc(F)cc2F)c1=O	–	–	–	–	36
O=C(c1ccc2ccccc2n1)N(CCN1CCCCC1)CC1CCCN(C2CCCC2)C1 (stereo not drawn)	–	–	–	–	–
O=C(c1cc2c(s1)CN(C1CC1)C2)N1CCN(c2ccccn2)CC1	–	–	–	40	–
O=C(Cn1c(=O)n(-c2ccc(F)cc2)c(=O)c2oc3ccccc3c21)NC1CCCCC1	–	–	–	–	41
Cc1ccc(S(=O)(=O)N(C)c2ccc(OCC(=O)Nc3ccccc3)cc2)cc1	–	–	–	–	–
SMILES	USP30 inh	USP28 inh	USP10 block	USP17 block	USP8 inh
c1ccc(-n2nnc(-c3noc(-c4ccc[nH]4)n3)c2-c2ccncc2)cc1	–	–	–	–	–
Cc1ccc(Cn2cc(C(=O)Nc3ccccc3C(N)=O)ccc2=O)cc1	–	–	–	–	54
CCOC(=O)c1ccc(NC(=O)COc2cccc3c2CCN(Cc2cccnc2)C3=O)cc1	–	32	–	–	–
COc1cc(C2=NO[C@]3(C(=O)Nc4ccccc43)[C@H]2C(=O)c2ccc(C)cc2)ccc1OCC#N	–	–	–	43	–
COc1ccc(CNC(=O)CN2CCN(Cc3cccc(C)c3)C2=O)cc1	–	–	–	–	–
CC(C)C(=O)Nc1nc(-c2ccc(Br)cc2)ns1	–	–	–	–	–
